About 83,000 compounds went through this panel and 20% of them were active in at least one assay; those are over-represented in the sample as a whole.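 Each cell line was grown in a 96-well plate and treated with one concentration of compound for 48 hours. Values below 10 were considered active.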 Activity calls are given as the source filed them.
Tests used:
Test in all cases: NCI-60 one-dose screen, 48 h (100 = growth as untreated, 0 = no growth, -100 = all killed)
Settings in all cases: 10 µM
NCI-H23 lung = tested on: NCI-H23 lung
NCI-H226 lung = tested on: NCI-H226 lung
NCI-H322M lung = tested on: NCI-H322M lung
HOP-62 NSCLC = tested on: HOP-62 NSCLC
NCI-H460 lung = tested on: NCI-H460 lung
HOP-92 NSCLC = tested on: HOP-92 NSCLC
NCI-H522 lung = tested on: NCI-H522 lung
A549/ATCC NSCLC = tested on: A549/ATCC NSCLC
786-0 renal = tested on: 786-0 renal
COLO 205 colon = tested on: COLO 205 colon

Measured: growth

CC(=O)Nc1ccc(Sc2ccc(NC(C)=O)cc2)cc1
inactive: NCI-H23 lung 94.1% | NCI-H226 lung 101% | NCI-H322M lung 110% | HOP-62 NSCLC 70.7% | NCI-H460 lung 105% | HOP-92 NSCLC 83.1% | NCI-H522 lung 75.7% | A549/ATCC NSCLC 80% | 786-0 renal 94% | COLO 205 colon 101%

CC(C)C(C)C(N)C(=O)O (stereo not given)
inactive: NCI-H23 lung 97.8% | NCI-H226 lung 102% | NCI-H322M lung 99% | HOP-62 NSCLC 89.9% | NCI-H460 lung 109% | HOP-92 NSCLC 86.8% | NCI-H522 lung 91.2% | A549/ATCC NSCLC 104% | 786-0 renal 92.8% | COLO 205 colon 108%

CN(C)CCCN(Cc1ccccc1O)C(=S)Nc1ccc(Cl)cc1
inactive: NCI-H23 lung 108% | NCI-H226 lung 94.5% | NCI-H322M lung 98.1% | HOP-62 NSCLC 108% | NCI-H460 lung 102% | HOP-92 NSCLC 86.8% | NCI-H522 lung 96% | A549/ATCC NSCLC 98.1% | 786-0 renal 107% | COLO 205 colon 113%

CCOC(=O)C1=C(Nc2ccc(OC)cc2)C(N)=NC1=N
inactive: NCI-H23 lung 52.6% | NCI-H226 lung 42.9% | NCI-H322M lung 50.2% | HOP-62 NSCLC 52.4% | NCI-H460 lung 22.2% | HOP-92 NSCLC 48.4% | NCI-H522 lung 42% | A549/ATCC NSCLC 31.8% | 786-0 renal 59.3%
active: COLO 205 colon -10.1%

CCNC(=S)NN
inactive: NCI-H23 lung 93.1% | NCI-H226 lung 99.1% | NCI-H322M lung 78.7% | HOP-62 NSCLC 76.2% | NCI-H460 lung 95.6% | HOP-92 NSCLC 87.3% | NCI-H522 lung 105% | A549/ATCC NSCLC 72.5% | 786-0 renal 99.5% | COLO 205 colon 106%

COc1ccc(-c2csc(-c3cc(Cl)cc(Cl)c3Cl)n2)cc1
inactive: NCI-H23 lung 91.4% | NCI-H226 lung 88.9% | NCI-H322M lung 98.6% | HOP-62 NSCLC 91.1% | NCI-H460 lung 97.9% | HOP-92 NSCLC 85.8% | NCI-H522 lung 81.8% | A549/ATCC NSCLC 54.5% | 786-0 renal 111% | COLO 205 colon 91.6%

O=C(c1ccc(Cl)cc1)c1no[n+]([O-])c1C(=O)c1ccc(Cl)cc1
active: NCI-H522 lung -77.8% | 786-0 renal -34.5%
inactive: NCI-H23 lung 98.4% | NCI-H226 lung 102% | NCI-H322M lung 107% | HOP-62 NSCLC 104% | NCI-H460 lung 108% | HOP-92 NSCLC 88.4% | A549/ATCC NSCLC 104% | COLO 205 colon 107%

Cc1cn(C(=O)/C(Cl)=C(/Cl)C(=O)O)c2ccccc12
inactive: NCI-H23 lung 96.7% | NCI-H226 lung 97.6% | NCI-H322M lung 128% | HOP-62 NSCLC 88% | NCI-H460 lung 114% | HOP-92 NSCLC 80.4% | NCI-H522 lung 110% | A549/ATCC NSCLC 111% | 786-0 renal 116% | COLO 205 colon 91.7%

CCCOCC(O)CNCCN (stereo not given)
inactive: NCI-H23 lung 109% | NCI-H226 lung 121% | NCI-H322M lung 105% | HOP-62 NSCLC 92.6% | NCI-H460 lung 104% | HOP-92 NSCLC 56.9% | NCI-H522 lung 102% | A549/ATCC NSCLC 102% | 786-0 renal 105% | COLO 205 colon 110%

COc1cccc(C(=O)NNc2nc(N3CCN(C4CCCCC4)CC3)nc(N3CCN(C(c4ccccc4)c4ccccc4)CC3)n2)c1
inactive: NCI-H23 lung 41.5% | NCI-H226 lung 73.7% | NCI-H322M lung 74.5% | HOP-62 NSCLC 45.2% | NCI-H460 lung 46.1% | HOP-92 NSCLC 45.5% | NCI-H522 lung 60.5% | A549/ATCC NSCLC 35.8% | 786-0 renal 53% | COLO 205 colon 14.2%

O=[N+]([O-])c1ccc2c(c1)Cc1cc(I)ccc1-2
inactive: NCI-H23 lung 99.4% | NCI-H226 lung 97.7% | NCI-H322M lung 104% | HOP-62 NSCLC 113% | NCI-H460 lung 98.4% | HOP-92 NSCLC 89.4% | NCI-H522 lung 95.7% | A549/ATCC NSCLC 94.7% | 786-0 renal 90% | COLO 205 colon 108%

O=c1ccc2nc(-c3ccccc3)nn(-c3ccccc3)c-2c1
inactive: NCI-H23 lung 54.4% | NCI-H226 lung 68.1% | NCI-H322M lung 88.2% | HOP-62 NSCLC 69.5% | NCI-H460 lung 81.4% | A549/ATCC NSCLC 73.7% | 786-0 renal 48.6%
active: HOP-92 NSCLC -33% | NCI-H522 lung -90.5% | COLO 205 colon -78.8%

CCN1CCN(c2ccc(Nc3ncnc4c3nnn4CCc3cc(OC)cc(OC)c3)cc2)CC1
inactive: NCI-H23 lung 88.8% | NCI-H226 lung 85.8% | NCI-H322M lung 95.6% | HOP-62 NSCLC 99.4% | NCI-H460 lung 106% | HOP-92 NSCLC 89.6% | NCI-H522 lung 96.1% | A549/ATCC NSCLC 95.5% | 786-0 renal 99.6% | COLO 205 colon 89.3%

O=c1cc(CSc2nnc(-c3ccccc3)n2-c2ccc(F)cc2)c2ccc3ccccc3c2o1
inactive: NCI-H23 lung 83.6% | NCI-H226 lung 81.4% | NCI-H322M lung 91.8% | HOP-62 NSCLC 92.8% | NCI-H460 lung 100% | HOP-92 NSCLC 83.5% | NCI-H522 lung 74.1% | A549/ATCC NSCLC 99.2% | 786-0 renal 102% | COLO 205 colon 91.3%

COC(=O)c1cnc2c(c1)Oc1ccc(Cl)cc1-c1cc(C)nn1-2
inactive: NCI-H23 lung 74.5% | NCI-H226 lung 66.3% | NCI-H322M lung 66.9% | HOP-62 NSCLC 68.3% | NCI-H460 lung 29.5% | HOP-92 NSCLC 85.6% | NCI-H522 lung 82.3% | A549/ATCC NSCLC 59.2% | 786-0 renal 97.5% | COLO 205 colon 71.5%

COc1ccc(/C(=C/c2cc(OC)c(OC)cc2[N+](=O)[O-])C(=O)O)cc1
inactive: NCI-H23 lung 103% | NCI-H226 lung 101% | NCI-H322M lung 118% | HOP-62 NSCLC 94.1% | NCI-H460 lung 110% | HOP-92 NSCLC 97.2% | NCI-H522 lung 107% | A549/ATCC NSCLC 108% | 786-0 renal 106% | COLO 205 colon 127%

CCCn1c(=O)c2c(nc(-c3cccc(OCCCCl)c3)n2C)n(CCC)c1=O
inactive: NCI-H23 lung 59.1% | NCI-H226 lung 16.5% | NCI-H322M lung 41% | NCI-H460 lung 24.4% | NCI-H522 lung 83.2% | A549/ATCC NSCLC 28.3% | 786-0 renal 23.9% | COLO 205 colon 65.8%
active: HOP-62 NSCLC -18.3% | HOP-92 NSCLC -1.14%

CCCCCCOc1ccc(/C=C/C(=O)c2ccc(B(O)O)cc2)cc1
active: HOP-92 NSCLC 5.7%
inactive: NCI-H23 lung 76.2% | NCI-H226 lung 75.6% | NCI-H322M lung 85.9% | HOP-62 NSCLC 89.8% | NCI-H460 lung 91.7% | NCI-H522 lung 66.1% | A549/ATCC NSCLC 75.7% | 786-0 renal 73% | COLO 205 colon 103%

Nc1ccccc1NC(=O)CCCCCCC(=O)Nc1ccc2c(c1)/C(=C/c1ccc[nH]1)C(=O)N2
inactive: NCI-H23 lung 60.7% | NCI-H226 lung 45.5% | NCI-H322M lung 40.6% | HOP-62 NSCLC 52.2% | NCI-H460 lung 27.5% | NCI-H522 lung 11.7% | A549/ATCC NSCLC 47% | 786-0 renal 38.2% | COLO 205 colon 79.4%
active: HOP-92 NSCLC 8.25%

Cc1ccc([P+](Cc2ccc([N+](=O)[O-])cc2)(c2ccc(C)cc2)c2ccc(C)cc2)cc1
inactive: NCI-H23 lung 41% | NCI-H226 lung 80.6% | NCI-H322M lung 69.3% | HOP-62 NSCLC 70.8% | NCI-H460 lung 60.5% | A549/ATCC NSCLC 81% | 786-0 renal 82.4%
active: HOP-92 NSCLC -19.6% | NCI-H522 lung 0.971% | COLO 205 colon 7.68%

Cc1ccc(/C=C2\CN(Cc3cn(CCNc4ccnc5cc(Cl)ccc45)nn3)C/C(=C\c3ccc(C)cc3)C2=O)cc1
active: NCI-H23 lung -26.8% | NCI-H226 lung -66.9% | NCI-H322M lung 5.6% | HOP-62 NSCLC -64.5% | NCI-H460 lung -51% | HOP-92 NSCLC -42.6% | NCI-H522 lung -49.5% | A549/ATCC NSCLC -17.2% | 786-0 renal -36% | COLO 205 colon -66.7%

FC(F)(F)c1ccc(-c2cnc(Cl)nc2NCc2cc(C(F)(F)F)cc(C(F)(F)F)c2)cc1
inactive: NCI-H322M lung 37.8% | HOP-62 NSCLC 33.4% | A549/ATCC NSCLC 15.8% | 786-0 renal 11.5%
active: NCI-H23 lung 1.54% | NCI-H226 lung 7.69% | NCI-H460 lung 3.48% | HOP-92 NSCLC -35.3% | NCI-H522 lung -4.24% | COLO 205 colon -51.1%

COC(=O)c1c(C)nc(Nc2nc3ccccc3s2)nc1-c1ccc(Cl)cc1Cl
inactive: NCI-H23 lung 103% | NCI-H226 lung 102% | NCI-H322M lung 106% | HOP-62 NSCLC 97% | NCI-H460 lung 106% | HOP-92 NSCLC 107% | NCI-H522 lung 96.1% | A549/ATCC NSCLC 107% | 786-0 renal 104% | COLO 205 colon 110%

O=C(Nc1ccc(Oc2ccc(Nc3nc4ccccc4s3)cc2)cc1)Nc1ccc(Cl)c(Cl)c1
active: NCI-H23 lung 8.31% | NCI-H522 lung 7.82%
inactive: NCI-H226 lung 46.5% | NCI-H322M lung 56.6% | HOP-62 NSCLC 47% | NCI-H460 lung 15.8% | HOP-92 NSCLC 37.9% | A549/ATCC NSCLC 32.8% | 786-0 renal 43.3% | COLO 205 colon 31.1%

CCOC(=S)Sc1ccc([N+](=O)[O-])cc1[N+](=O)[O-]
active: NCI-H522 lung -1.29% | COLO 205 colon -13.1%
inactive: NCI-H23 lung 97.3% | NCI-H226 lung 88.8% | NCI-H322M lung 93.3% | HOP-62 NSCLC 94% | NCI-H460 lung 106% | HOP-92 NSCLC 48.6% | A549/ATCC NSCLC 83.2% | 786-0 renal 102%

CCOC(=O)c1ccc(NC(=O)Nc2nncs2)cc1
active: NCI-H226 lung -21.3% | NCI-H460 lung 7.58% | NCI-H522 lung 7.15% | COLO 205 colon -25.9%
inactive: NCI-H23 lung 21.9% | NCI-H322M lung 43.2% | HOP-62 NSCLC 26.4% | HOP-92 NSCLC 58.2% | A549/ATCC NSCLC 19.4% | 786-0 renal 35.4%

COc1ccc(Cn2cc3c(c2-c2cc(OC)c(OC)c(OC)c2)CCc2cnoc2-3)cc1[N+](=O)[O-]
active: NCI-H460 lung 7.93% | COLO 205 colon 1.15%
inactive: NCI-H23 lung 26.1% | NCI-H226 lung 47.5% | NCI-H322M lung 26.7% | HOP-62 NSCLC 56.6% | HOP-92 NSCLC 64% | NCI-H522 lung 46.2% | A549/ATCC NSCLC 34% | 786-0 renal 34.3%
